From PubChem BioAssay
A selection: hits, their analogues and other compounds. The true share with any hit is near 12%.
Shiga toxin inh: inhibitors of Shiga toxin in Vero cells. actives 9.2% (n = 290,000). inhibition, % at 38.7 µM. AID 2315. Vero cells, Shiga toxin protein synthesis inhibition reporter; in the data active = inhibition mostly above about 28%, no sharp cut-off; inactive = mostly below about 43%
CHX counter: counter-screen for Shiga toxin inhibitors: cycloheximide protein synthesis inhibition; max response, %; actives 12% (n = 300,000); AID 2314; cell reporter, cycloheximide protein synthesis inhibition counterscreen; in the data active = max response mostly above about 13%, no sharp cut-off; inactive = mostly below about 14%; also: read at 38.3 µM for the half of the compounds with a filed dose
Lassa entry inh: blocks Lassa virus binding to or entry into cells | Lassa virus pseudotype entry inhibition, cell reporter | Potency, µM (doses to about 37.9 µM), usual class: inhibitors | actives 1.2% (n = 300,000) | AID 540256; calls by dose curve; tested in HEK293 cells; also: nearly all actives have a fitted effect of over 50% in size
MARV entry inh: Marburg virus entry inhibition; actives 1.8% (n = 300,000); Potency, µM (highest dose often 37.8 µM), actives largely listed as inhibitors; Marburg virus pseudotyped entry inhibition, cell reporter; calls by dose curve; tested in HEK293 cells
Of the large screens only hits and unclear results are named; the others gave an inactive call.

O=c1oc(-c2cccs2)nc2ccccc12	MARV entry inh inconclusive
O=C(NCCc1cn2ccccc2n1)c1cc(COc2c(F)cccc2F)on1	CHX counter 17
N/C(=N\OC(=O)c1ccc(Cl)cc1[N+](=O)[O-])c1ccccn1	Shiga toxin inh 117.5, CHX counter 48.5, Lassa entry inh inconclusive, MARV entry inh inconclusive
CN(C)c1ccc(/C=N/NC(=O)CN2CCCCC2)cc1Br	none (no result: Shiga toxin inh, Lassa entry inh, MARV entry inh)
CCc1cccc(CC)c1NC(=O)CN(C)S(=O)(=O)c1ccc2c(c1)n(C)c(=O)c(=O)n2C	none (no result: Shiga toxin inh, CHX counter)
NC(Cc1ccc(O)cc1)C(=O)NN=Cc1ccc(N(CCCl)CCCl)cc1 (configuration not stated)	Lassa entry inh 4µM, MARV entry inh 1.3µM (no result: Shiga toxin inh, CHX counter)
Cc1ccc(NC(=O)c2cncc(Br)c2)cc1S(=O)(=O)N(C)C	Shiga toxin inh 99, CHX counter 38, Lassa entry inh inconclusive, MARV entry inh inconclusive
Cc1nc(SCC(=O)N(CC(C)C)C2CCS(=O)(=O)C2)c2c(C)c(C)sc2n1 (configuration not stated)	MARV entry inh inconclusive (no result: Shiga toxin inh, CHX counter)
O=C(O)c1cccc(NN=C2c3ccccc3-c3ccccc32)c1	Shiga toxin inh 84.1, CHX counter 41.6
O=C(CSc1nc(-c2cccs2)cc(C(F)(F)F)n1)Nc1cc(OCC(F)(F)C(F)F)cc([N+](=O)[O-])c1	Lassa entry inh inconclusive, MARV entry inh inconclusive
O=[N+]([O-])c1ccccc1S(=O)(=O)n1nnc2ccccc21	MARV entry inh inconclusive
COC(=O)C1CCN(C(=O)COC(=O)CSc2ccc(C(N)=O)cc2[N+](=O)[O-])CC1	none (no result: Shiga toxin inh, CHX counter)
CCOC(=O)c1ccc(NC(=O)Nc2ccc(Cl)cn2)cc1	none
O=C(COC(=O)Cn1nnc(-c2ccccc2)n1)Nc1cc(F)ccc1F	none (no result: Shiga toxin inh, CHX counter)
CC(=O)Nc1ccc(C(=O)Nc2ccc(S(=O)(=O)N3CCOCC3)cc2)cc1	CHX counter 16 (no result: Lassa entry inh, MARV entry inh)
COc1ccc(C(=O)C(OC(=O)c2ccccc2Cl)c2ccccc2)cc1 (configuration not stated)	Shiga toxin inh 83, CHX counter 28
O=C(NC1CCCc2ccccc21)C(Cc1ccccc1)NS(=O)(=O)c1cccs1 (configuration not stated)	Lassa entry inh inconclusive, MARV entry inh inconclusive
CN(C)S(=O)(=O)c1cccc(NC(=O)COC(=O)c2cc(=O)c3ccccc3o2)c1	none (no result: Lassa entry inh, MARV entry inh)
COc1cc(/C=N/Nc2ccccn2)ccc1OCC(C)C	Shiga toxin inh 62, CHX counter 34, MARV entry inh inconclusive
O=C(c1cnn(-c2ccccc2)c1)c1ccc2ccccc2c1O	CHX counter 15
CCOC(=O)C1Oc2ccccc2C(c2ccccc2)=C1C(C)=O (configuration not stated)	none (no result: Lassa entry inh, MARV entry inh)
O=C(Nc1cc(C(F)(F)F)cc(C(F)(F)F)c1)c1ccc(Cn2cc(C(F)(F)F)ccc2=O)cc1	MARV entry inh inconclusive
O=C1N(Cc2cccc(Cl)c2)C[C@@H]2C[C@@H](c3ccc4nonc4c3)N3CCC[C@@]123	none (no result: Lassa entry inh, MARV entry inh)
O=C(COc1ccc(S(=O)(=O)N2CCOCC2)cc1)NCCN1CCOCC1	none
O=C(NCC(O)c1ccccc1)c1ccccc1 (configuration not stated)	Shiga toxin inh 60, CHX counter 32, MARV entry inh inconclusive
Cc1nnsc1C(=O)N/N=C/c1c(F)cccc1Cl	none (no result: Lassa entry inh)
Cc1ccccc1Cn1c2ccccc2c2cnn(CC(=O)NCCc3ccccc3)c(=O)c21	MARV entry inh inconclusive (no result: Shiga toxin inh, CHX counter)
CCc1ccc(NC(=O)C(=O)NCc2ccccn2)cc1	Shiga toxin inh 60, CHX counter 24, Lassa entry inh inconclusive
CNc1nc(-c2ccc([N+](=O)[O-])cc2)cs1	Shiga toxin inh 53, CHX counter 32
COc1cccc(C(=O)NCC(c2ccc3c(c2)OCO3)N2CCN(C)CC2)c1 (configuration not stated)	none (no result: Shiga toxin inh, CHX counter, MARV entry inh)
CCOC(=O)c1cnc(SCC(=O)c2ccccc2)nc1N	Lassa entry inh inconclusive
CCOC(=O)c1ccc(NC(=O)CSc2nc(SC)ns2)cc1	Shiga toxin inh 60, CHX counter 48, MARV entry inh inconclusive
CC(=O)NCCC1CCCCN1C(=O)c1cc(COc2cc(C)ccc2C)on1 (configuration not stated)	Shiga toxin inh 101, CHX counter 45 (no result: Lassa entry inh, MARV entry inh)
CCc1ccc(CNC(=O)Cn2nc(-c3ccc(C)cc3)ccc2=O)cc1	Lassa entry inh inconclusive (no result: MARV entry inh)
Cc1cccc(C(=O)N2CCc3cc(CNS(=O)(=O)c4ccc(Cl)s4)ccc32)c1	none (no result: Shiga toxin inh, CHX counter, MARV entry inh)
O=C(C1CC1)N1CCc2cc(S(=O)(=O)NCc3ccccc3)ccc21	CHX counter 13.6 (no result: Lassa entry inh, MARV entry inh)
COc1cc(NC(=O)COC(=O)c2ccc(C)c(S(=O)(=O)N3CCCCC3)c2)c(C)cc1[N+](=O)[O-]	Shiga toxin inh 57.3, CHX counter 71.7
CSc1ccccc1NC(=O)C1CC(c2ccccc2O)=NO1 (configuration not stated)	Shiga toxin inh 93, CHX counter 41
O=[N+]([O-])c1ccccc1N/N=C/c1c[nH]c2ccccc12	Shiga toxin inh 87.7, CHX counter 67.5, Lassa entry inh inconclusive
COc1ccc(Nc2nc(N)nc(CSCCO)n2)cc1	none
COc1ccc(C(=O)COC(=O)c2ccco2)cc1	Shiga toxin inh 50.4, CHX counter 43.4, Lassa entry inh inconclusive
CCCc1nnc(NC(=O)Nc2ccc(OC)cc2)s1	CHX counter 24 (no result: Lassa entry inh, MARV entry inh)
COc1ccccc1OCCCCOc1ccccc1F	CHX counter 34
Clc1ccc(/C=N/N2CCCCC2)cc1	Shiga toxin inh 33.6, CHX counter 28.6 (no result: Lassa entry inh, MARV entry inh)
Cc1cccc(C)c1NC(=O)c1cnn(-c2ccccc2)c1C	none
COc1cc(Nc2ncc3c(C)nc(-c4cccc(Oc5ccccc5)c4)n3n2)cc(OC)c1OC	Lassa entry inh 3.1µM (no result: Shiga toxin inh, CHX counter, MARV entry inh)
Cc1c(C=C2C(=O)c3ccccc3C2=O)cc(C#N)n1C	none (no result: Lassa entry inh, MARV entry inh)
COCCCNc1nc2c(c(=O)[nH]c(=O)n2C)n1C[C@@H](O)COc1ccccc1	none (no result: Shiga toxin inh, CHX counter, Lassa entry inh)
O=C(OC(C(=O)NCc1ccco1)C(OC(=O)c1ccccc1)C(=O)NCc1ccco1)c1ccccc1 (configuration not stated)	Shiga toxin inh 66.1, CHX counter 16.6, MARV entry inh inconclusive
CC(C)C(=O)N1CCN(c2ccc(NC(=O)c3ccco3)cc2Cl)CC1	none
O=C(CSc1nnc(NC(=O)c2ccco2)s1)NCc1ccc2c(c1)OCO2	MARV entry inh inconclusive
Nc1nc(Nc2ccccc2F)nc(NCc2ccco2)c1[N+](=O)[O-]	Shiga toxin inh 49, CHX counter 39 (no result: Lassa entry inh, MARV entry inh)
O=C(Nc1nnc(C2CC2)s1)C1CC(=O)N(c2ccc3c(c2)OCCO3)C1 (configuration not stated)	Shiga toxin inh 30.7, CHX counter 31.2
CCc1ccc(CN(C(=O)c2cc(=O)c3ccc(C)cc3o2)C2CCS(=O)(=O)C2)cc1 (configuration not stated)	none (no result: Shiga toxin inh, CHX counter)
Cc1c(/C=N/NC(=O)c2ccccc2O)c2ccccn2c1C(=O)c1ccc(F)cc1	CHX counter 15, Lassa entry inh inconclusive, MARV entry inh 11µM
CCc1c(C)nc2cc(-c3ccc(OC)cc3)[nH]n2c1=O	Shiga toxin inh 130.4, CHX counter 32.4
Cc1cc(Cl)ccc1NC(=S)N1CCN(C(=O)c2ccco2)CC1	none
CC1=C(C(=O)Nc2ccccc2)C(c2ccccc2)n2nc(-c3ccco3)nc2N1 (configuration not stated)	none (no result: Shiga toxin inh, CHX counter)
CC(/C=C1\SC(=O)N(CCCC(=O)O)C1=O)=C\c1ccccc1	Lassa entry inh 0.794µM, MARV entry inh 0.501µM
COc1ccc(COC(=O)c2ccc(C)c(S(=O)(=O)N3CCOCC3)c2)cc1F	none (no result: Shiga toxin inh, CHX counter)
Clc1ccc(SCc2nc3ccccc3[nH]2)cc1	Shiga toxin inh active, CHX counter 49.1
CN(C)CCCN1C(=O)C(O)=C(C(=O)c2cc3ccccc3o2)[C@@H]1c1ccccc1	none (no result: Shiga toxin inh, CHX counter, Lassa entry inh)
O=C(COC(=O)c1c(F)cccc1F)Nc1ccc2c(c1)OCO2	none (no result: Shiga toxin inh, CHX counter)
CC(=O)c1cc2c(cc1NC(=O)CSc1nc3ccc(C)cc3[nH]1)OCO2	CHX counter 19.7
O=c1cc(-c2ccccc2F)[nH]c2cc3c(cc12)OCO3	none (no result: Shiga toxin inh, CHX counter)
CCOC(=O)CN1C(=O)C(Sc2n[nH]c(-c3ccc(O)cc3)n2)CCc2ccccc21 (configuration not stated)	MARV entry inh inconclusive
COc1ccc(NC(=O)NCc2ccccn2)cc1OC	none
Cc1ccccc1N=C1Nc2ccccc2CS1	Shiga toxin inh 122, CHX counter 29, Lassa entry inh inconclusive, MARV entry inh inconclusive
NCCCC[C@H](N)C(=O)N[C@@H](CCCN=C(N)N)C(=O)N1CCC[C@H]1C(=O)N1CCC[C@H]1C(=O)NCC(=O)N[C@@H](Cc1ccccc1)C(=O)N[C@@H](CO)C(=O)N1CCC[C@H]1C(=O)N[C@@H](Cc1ccccc1)C(=O)O	none (no result: Lassa entry inh, MARV entry inh)
